# Measured values reported in publication PMC7826789 (International Journal of Molecular Sciences, 2021).
# Assays:
# Details in all cases: Compound Concentration (nM):1000
# YSK1 = test system: T1, YSK1
# T1 construct: gene STK25
# YSK4 = test system: T2, YSK4
# T2 construct: gene MAP3K19
# ZAK = test system: ZAK
# ZAP70 = test system: ZAP70
# p38-alpha = test system: T3, p38-alpha
# T3 construct: gene MAPK14
# p38-beta = test system: T4, p38-beta
# T4 construct: gene MAPK11
# p38-delta = test system: T5, p38-delta
# T5 construct: gene MAPK13
# p38-gamma = test system: T6, p38-gamma
# T6 construct: gene MAPK12
# 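Also: KINOMEscan scanMAX binding as percent activity remaining versus control; lower means stronger binding.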
Structure (SMILES),Percent Control (YSK1),Percent Control (YSK4),Percent Control (ZAK),Percent Control (ZAP70),Percent Control (p38-alpha),Percent Control (p38-beta),Percent Control (p38-delta),Percent Control (p38-gamma)
O=C(Nc1n[nH]c2nc(-c3ccc(O)cc3)c(Br)cc12)C1CC1 [SB-725317],79%,4.3%,100%,100%,100%,74%,100%,81%
CN1CCN(C(=O)c2ccc(NC(=O)Nc3ccc(N(C)c4ccnc(Nc5ccc(CS(C)(=O)=O)cc5)n4)cc3)cc2)CC1.Cl [GW830263A],83%,0%,86%,65%,83%,100%,100%,100%
CCS(=O)(=O)c1ccc(OC)c(Nc2ncc(-c3cccc(F)c3)o2)c1 [GW621970X],79%,90%,82%,86%,100%,100%,100%,100%
Cl.O=C(Nc1ccc(Oc2ccc3[nH]c(NC(=O)c4ccco4)nc3c2)cc1)Nc1cc(C(F)(F)F)ccc1F [GW683134A],70%,13%,3.2%,100%,97%,37%,100%,82%
NS(=O)(=O)c1ccc(N/N=C2\C(=O)Nc3ccc(-c4cnco4)cc32)cc1 [GW276655],59%,1.9%,80%,88%,100%,100%,99%,66%
NS(=O)(=O)c1ccc(Nc2ncc(-c3ccccc3)o2)cc1 [GW572399X],54%,30%,100%,100%,100%,100%,100%,100%
COC(=O)Nc1nc2ccc(Oc3ccc(NC(=O)Nc4cc(C(F)(F)F)ccc4F)cc3)cc2s1.Cl [GW693917A],100%,12%,6.8%,82%,18%,10%,96%,46%
COc1ccc2[nH]c3c4[nH]c5ccc(OC)cc5c4c4c(c3c2c1)C(=O)NC4=O [GW296115X],89%,0%,100%,76%,87%,100%,86%,70%
Cl.O=C(Nc1ccc(Oc2ccc3[nH]c(NC(=O)c4ccccc4)nc3c2)cc1)Nc1cc(C(F)(F)F)ccc1F [GW709042A],78%,69%,6.9%,94%,98%,52%,100%,82%
NS(=O)(=O)c1ccc(N/N=C2\C(=O)Nc3ccc(C(=O)NCc4ccncc4)cc32)cc1 [GW300657X],76%,2.4%,100%,85%,100%,100%,100%,42%
CCS(=O)(=O)c1ccc(OC)c(Nc2ncc(-c3cccc(OC)c3)o2)c1 [GW580509X],81%,96%,100%,100%,100%,100%,100%,100%
COc1cc(/C=N/Nc2ncnc3[nH]ncc23)ccc1O [GW578748X],70%,3.2%,59%,76%,100%,100%,100%,69%
COc1cc(C)c(N(C)C(=O)CN(C)C)cc1Nc1nc(Nc2cccc(F)c2C(N)=O)c2cc[nH]c2n1 [GSK2219385],100%,51%,90%,81%,97%,100%,100%,56%
COc1cc2ncn(-c3cc(O[C@H](C)c4ccccc4Cl)c(C(N)=O)s3)c2cc1OC [GSK237701A],78%,5.6%,100%,93%,100%,100%,100%,100%
Cl.O=S1CCN(Cc2ccc(-c3ccc4ncnc(Nc5ccc(OCc6ccccc6)c(F)c5)c4c3)o2)CC1 [GW576924A],81%,100%,100%,100%,100%,100%,100%,99%
CN(C)CCNC(=O)Nc1ccc(N(C)c2ccnc(Nc3ccc(CS(C)(=O)=O)cc3)n2)cc1.Cl [GW830900A],100%,12%,100%,90%,99%,100%,99%,100%
Nc1ncnc2occ(-c3ccc(NC(=O)Nc4cc(C(F)(F)F)ccc4F)cc3)c12 [GW770249X],70%,0.1%,46%,86%,85%,57%,4.8%,18%
COc1cccc(-c2c[nH]c3c(N/N=C/c4ccncc4)ncnc23)c1 [GW814408X],65%,0.7%,17%,89%,100%,100%,100%,100%
COc1cc2ncnc(Nc3ccc4c(cnn4Cc4ccccc4)c3)c2cc1OC.Cl [GW282449A],89%,98%,100%,100%,100%,100%,100%,100%
Cc1cc(O)cc(C)c1/C=C/c1cncc(C(N)=O)c1 [GW435821X],95%,84%,87%,96%,100%,100%,100%,100%
NS(=O)(=O)c1ccc(N/N=C2\C(=O)Nc3ccc(Cl)cc32)cc1 [GW280670X],80%,31%,100%,100%,100%,100%,100%,100%
